# Test results taken from the supplement of paper PMC11417369.
# ± gives the standard deviation of the averaged measurements. Over roughly 25,000 sequences, “ln(normalized median fluorescence intensity)” has its median near 8.9; the highest 2% begin near 10. The sample holds the highest values, similar sequences and a random draw of the others, so the mix is not that of the screen.
# Tested on: PfAP2-LT AP2 domain (GST-tagged)
# Test: gcPBM binding intensity (ln(normalized median fluorescence intensity)); higher = stronger DNA binding
# Procedure, shortened: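 GST-tagged P. falciparum DNA-binding domains produced in E. coli were incubated for 1 h on an Agilent 4 × 180k array of primer-extended double-stranded 36-bp intergenic genomic probes with negative controls. Binding intensity is the highest Masliner-normalised natural-log median intensity across replicate spots of either probe orientation, with bound protein detected by Alexa488 anti-GST antibody at 488 nm.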
row,Sequence,gcPBM binding intensity (ln)
1,AAAAAATCAAAACACACACACACACCCAAAAAAAAA [CACACA_site1444],10.2 ± 0.37
2,AATATTCTATATGATACATGCATGATGGAATAAAAA [TGCATGCA_site980],8.93 ± 0.3
3,AAAAAAAAAAAAAACACACACACACGCATACACATA [CACACA_site7364],10.2
4,AATGTACAAATACGTACACACATATATATATATATA [CACACA_site1542],10.1 ± 0.18
5,AAAAAAAAAAAACATACACACAAATAAATACATACA [CACACA_site6073],9.23 ± 0.36
6,AAAAAAAAAAGACACACACACACATACACATACATA [CACACA_site7362],9.97 ± 0.071
7,TTTGTAAAACTATATTGTACTTTTATATATCTACAA [XGTACX_site5507],8.56 ± 0.47
8,TACAAAATGGGGAACACACACATATATAAATAAATA [CACACA_site7751],9.6 ± 0.63
9,ATGCAACTATATATATATATTATATGTATGAATAAT [XGTACX_negctrl_site434],8.97 ± 0.28
10,AAAAACAACACAGATAAATTAACACACACACACATA [XGTACX_negctrl_site588],10.1 ± 0.12
11,TATATCTATAATATTACACACATATATTTATATTTT [CACACA_site7595],8.95 ± 0.33
12,TTATCATTATATAGTTGTACATATTTATTTATAAAA [XGTACX_site2310],8.45 ± 0.44
13,TATAAATATACAAACACACATACAAACATATATATA [CACACA_site1120],9.24 ± 0.37
14,TATAACAATTTTTATGCATGCGACTATAATATTTTT [TGCATGCA_site508],8.92 ± 0.42
15,AACATACACATATACACACACACATATATACATATA [CACACA_site1093],9.89 ± 0.23
16,CATATACATAAACACACACACACATAAATAAATATA [CACACA_site4864],10 ± 0.13
17,TTCTGAACAAAATTATATATTTATTTTTATTTTCAT [CACACA_negctrl_site422],8.48 ± 0.5
18,GAGAAAAATAAATACACACACATAAATAAATACATA [CACACA_site5102],9.74 ± 0.42
19,TATACCTTTTTATTCACACATATATGTCATATGTCA [CACACA_site5423],9.28 ± 0.5
20,TGAACACATACATACACACACACAAAAAAAAAAAAA [CACACA_site392],9.76 ± 0.4
21,TCATCATATTATATATGTACATATATAATAATTTAT [XGTACX_site1625],8.62 ± 0.42
22,TGCCCTTTGGTTATAACACACATGCACACGTAAATA [CACACA_site7750],9.4 ± 0.23
23,TTGTTTCAAAATTAAACACACACAAAAAAAAAAAAA [CACACA_site8856],8.86 ± 0.52
24,CACGCATACAGACACACACACACACCCATATATATA [CACACA_site636],10.2 ± 0.37

row,Sequence,gcPBM binding intensity (ln)
1,TATAATGATGATGATAGTACGTATGAGTAAGAAAAA [XGTACX_site31],8.99 ± 0.54
2,TCAAACGGTTAAATATGTACATATATATATATATAT [XGTACX_site2339],9.695 ± 0.0071
3,AAAAATAAATTTAGTTGTACTTTATTATTTTAAATA [XGTACX_site3067],8.28 ± 0.37
4,TATATATTAAAATAATCACACACATCAATTAATGGT [CACACA_site8331],9.09 ± 0.42
5,GGAAAAACCATTCGCACACACACATAATATATAATA [CACACA_site1424],9.71 ± 0.31
6,TATAATGGTTCTGGTGTGCACCATGACAGAATCAAG,8.82 ± 0.38
7,ACCATATAAATAAACACACACACACCCATATATATA [CACACA_site2321],10 ± 0.36
8,ATATTATATATGTATAGTACATATTATAAGAAAAAT [XGTACX_site3457],8.87 ± 0.65
9,GAATATTAAACAAACACACACACATATATATATATA [CACACA_site3382],10.1 ± 0.2
10,ACATGTAATATAATGTGTACATATACAAAGGTATAT [XGTACX_site4145],9.34 ± 0.59
11,TTATCTCTACAAAGTGCACACACGTAAAAACATATA [CACACA_site3957],9.09 ± 0.35
12,AAAAATATGCTTCCATGTACTTAAAAAAAAAATTTA [XGTACX_site3617],8.34 ± 0.47
13,TTTCTGATATTTTTATATTTTCTTATATATATATAT [GTGCAC_negctrl_site652],8.77 ± 0.52
14,AAAACAAACGGACACACACACATATATATATATATA [CACACA_site5924],10.2 ± 0.44
15,TAACACATAAATAAATATATACATATATATAAAATA [CACACA_negctrl_site375],8.81 ± 0.46
16,GAACCTTTAAAATACACACCCAAATCCTTTGAAATA [CACACA_site3630],8.88 ± 0.42
17,AAAAAAAAAAAAAAAAAAAAATATATATATATATAT [GTGCAC_negctrl_site426],9.67 ± 0.085
18,AGTAAATTATATATCTGTACATATATATATGTGTAT [XGTACX_site5519],9.04 ± 0.28
19,TATATTATGACCACCACACACCTATACACATAACAT [CACACA_site7199],9.45 ± 0.16
20,TTTTTTTTAGTATGAACACACATATAGATTATAAAA [CACACA_site7391],8.35 ± 0.41
21,TACTTCATTCATTTTACACACATATAAACCCTTTTA [CACACA_site3229],9.15 ± 0.47
22,TAAAAATGTAAACACACACACATAAATATATTTTAT [CACACA_site5397],9.45 ± 0.26
23,AATTAAATGATTTATACATGCATATAAATATAAATA [TGCATGCA_site579],8.71 ± 0.43
24,CAAACCCACGGACACACACACACAAAAATGATTAAA [CACACA_site5365],9.71 ± 0.38

row,Sequence,gcPBM binding intensity (ln)
1,TCATAGTAGAAACACACACACACACCCATATATATA [CACACA_site1737],10.1 ± 0.23
2,TACTTATTGTGATACTTATATTATTTTATGATTAAA [XGTACX_negctrl_site353],8.5 ± 0.42
3,AAAAAAAAAAAAAACACACACAACACCCATACCTTA [CACACA_site3621],9.79 ± 0.057
4,CACATACCCATACAAACACACATTATATATATATAT [CACACA_site4965],9.56 ± 0.33
5,TTAACAAAGAAACACACACACACACCCAAAAAAAAA [CACACA_site516],10.2 ± 0.11
6,AATTTATAAATAATTAATTTGATAAATTATAAAGGG [GTGCAC_negctrl_site544],8.45 ± 0.45
7,TAATATTTCGCACTGTGTACTGAAATATTTATATCG [XGTACX_site516],8.76 ± 0.36
8,AAAAGAAAAAGAAAAACACACATAAATATAAATATA [CACACA_site1879],8.93 ± 0.64
9,TGGTAATACCCATACACACACACATACACATATATA [CACACA_site8877],9.76 ± 0.32
10,ACAAACAAAGAAAGAACACACATACACAAGATACCT [CACACA_site7353],9.54 ± 0.26
11,TAAATACATTTATGTACACACACATAGATGTATATT [CACACA_site5618],9.22 ± 0.36
12,GATGGATTTATTTAAAGTACATATTTAAAAAACTGT [XGTACX_site7567],8.51 ± 0.49
13,ACATAATAAAAAAAACGTACAAATAGGTTTTTCATA [XGTACX_site6645],8.85 ± 0.57
14,AAAAATTTGGCATACACACACACACCGACACAGACA [CACACA_site4489],10 ± 0.23
15,TAATATCAAACCTATAGTACATAAGGTATAAAAAAG [XGTACX_site3533],8.86 ± 0.44
16,TTAAATGGAAAAATATGTACATATATATATATATTT [XGTACX_site2286],8.84 ± 0.35
17,TTAAATAAGTAATTATGTACATATAATATTCTTTAT [XGTACX_site5280],8.6 ± 0.42
18,CACGCACGCAGACACACACACACACGCACATATATA [CACACA_site6303],10.2 ± 0.38
19,GTGGAACGTATATTTTCACACACTCTCAAAAGTACA [CACACA_site8722],8.93 ± 0.47
20,ACCATATAAATAAACACACACACACGGATATAAATA [CACACA_site7157],10.1 ± 0.2
21,ACATGAAGATATTTTTGTCCGTACAAATTCATATGA [XGTACX_site1837],8.66 ± 0.23
22,AATAATAAATATATATATATATATATATATATATTT [CACACA_negctrl_site786],9.04 ± 0.21
23,TATGCACCCAGACACACACACACAACTAAAAAATAA [CACACA_site2567],9.8 ± 0.35
24,AAAATACATGGACACACACACACACCGATATATATA [CACACA_site5885],10.4 ± 0.21

row,Sequence,gcPBM binding intensity (ln)
1,TATATACATATATACACACACATATATATATATATA [CACACA_site2805],9.905 ± 0.0071
2,CATATACACCAACACACACACACACCCACAAAAAAA [CACACA_site496],10.1 ± 0.27
3,TTAACAAATAGACACACACACACACGCAAAAAAAAA [CACACA_site6387],10.3 ± 0.33
4,GTAATACCCAAACACACACACATACCCATATATATA [CACACA_site5510],10.1 ± 0.29
5,CTTATATATACATATACACACACACCCATATATATA [CACACA_site8705],9.59 ± 0.13
6,ACATCAAGCAGACACACACACACACCCACCCACCGA [CACACA_site371],10.4 ± 0.11
7,GCGTTGTTTTTAAAAAGTACATTTTTATATAAGTTA [XGTACX_site8780],8.54 ± 0.46
8,ATAATTAACAAATACACACACACACCCCCACAAAAA [CACACA_site518],10.5 ± 0.26
9,TATTTATTTATAAACACACAAATATTTTTATTTATA [CACACA_site6889],8.49 ± 0.32
10,ATGTTGTACAGACACACACACAAAAAAAAAATAAAA [CACACA_site7184],9.46 ± 0.56
11,TAAGTTTGTCAATCAACACACACCTATTTATTATAT [CACACA_site3919],9.11 ± 0.35
12,TGCAAGGAACAACACACACACACATAAATGTATATA [CACACA_site8149],10.2 ± 0.36
13,AATAAAATATAATAATTAATATATATATATATATAA [GTGCAC_negctrl_site457],8.65 ± 0.45
14,CATAAATACAGATATACACACATATATATATATATA [CACACA_site4528],9.7 ± 0.45
15,AGAAAAAAAAAAAAAAAACACACGGTACATTCAAAG [CACACA_site2],8.84 ± 0.43
16,ATTATGCTACAAGGAGAACACACAATTGCCACTTTT [CACACA_site8673],9.1 ± 0.46
17,CATAAAAATGAACATACACACATATATATATATATA [CACACA_site2498],9.8 ± 0.17
18,ATCAAATAATAGCAAACACACAAAAAATAAAAAAAA [CACACA_site4146],9.04 ± 0.47
19,ACCATGAAAATATTATGTACATATGTATTATATATA [XGTACX_site408],8.87 ± 0.33
20,AGTCTTTTACATTGCACACACATTTCTTTCCTTTTG [CACACA_site2988],9.61 ± 0.36
21,AATTAATAACAAAATAAACACACATATATAAATACA [CACACA_site8456],9.03 ± 0.38
